# High-throughput results deposited in PubChem BioAssay by National Center for Advancing Translational Sciences (NCATS).
# A selection: hits, their analogues and other compounds. The true share with any hit is near 21%.
# Pf growth 96h = P. falciparum growth inhibition at 96 hour, primary screen for plastid delayed-death inhibitors. P. falciparum luciferase reporter growth, 96 h. Potency, µM (doses to about 28.7 µM), for the others: at the top dose activity change, negative = inhibition, actives largely listed as inhibitors. 320,000 compounds, 6.9% hits; further: potency means the concentration at half of the fitted maximal effect; on the % scale 0 is the no-effect control and ±100 the full control effect
#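 Delayed-death screen, second-generation endpoint: infected erythrocytes, 2% hematocrit, 0.05% parasitemia final; 96 hours at 37 C, 5% CO2; luciferase detection reagent; luminescence decrease equals reduced growth.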
# CHX counter = affects cycloheximide protein synthesis inhibition readout, counter-screen | cell reporter, cycloheximide protein synthesis inhibition counterscreen | max response, % | 300,000 compounds, 12% hits; in the data active means max response mostly above about 13%, no sharp cut-off; inactive means mostly below about 14%; further: read at 38.3 µM for the half of the compounds with a filed dose; 0% is about no effect
# Shiga inhibitor = Shiga toxin inhibition; Vero cells, Shiga toxin protein synthesis inhibition reporter; inhibition, % at 38.7 µM; 290,000 compounds, 9.2% hits; AID 2315; in the data active means inhibition mostly above about 28%, no sharp cut-off; inactive means mostly below about 43%; further: 0% is about no effect
# Pf growth 48h = inhibits P. falciparum growth in the first generation, 48 h | Potency, µM (series often up to 28.7 µM), for the others: at the highest dose activity change, negative = inhibition, usual class: inhibitors | P. falciparum luciferase growth in erythrocytes, 48 h | 310,000 compounds, 5.9% hits; further: potency means the concentration at half of the fitted maximal effect; on the % scale 0 is the no-effect control and ±100 the full control effect
#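 Luciferase-expressing parasites in RBCs, 2% Hct / 0.1% parasitemia final; RPMI 1640 + 0.5% Albumax; 37 C, 5% CO2, one generation; luminescence read-out, lower signal = inhibition.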
# Numbers without * were called inactive; i = inactive; ? = inconclusive; / = no result given; [ ] = dose if it differs, or a comment. Unless noted, the call rests on the fitted dose curve; in most records, active means well fitted inhibition curve with a large enough effect; inconclusive means small, poorly fitted or top-dose-only effect, or another doubt; inactive means no such curve, though single readings can be large or run the other way.
SMILES,Pf growth 96h,CHX counter,Shiga inhibitor,Pf growth 48h
C=CCN(c1ccc(C(=O)NCCCn2ccnc2)cc1)S(C)(=O)=O,9.3µM*,-1,-9,6%
CC(Sc1ncnc2c1cnn2-c1ccccc1)C(=O)NCC1CCCO1 (stereo unspecified),?,20*,64,-3%
CCCOc1ncnc2c1sc1nc3c(cc12)COC(C)(C)C3,39%,10,16,51%
O=C(NN=C1CCCCCC1)c1ccc(Cl)s1,-21%,10,12,40%
O=C(N/N=C/c1cccs1)c1cccc(NC(=O)c2ccc(Cl)cc2)c1,?,29*,13,-21%
COc1ccc(NC(=O)CC(NCc2ccccn2)C(=O)O)cc1 (stereo unspecified),-14%,2,7,9%
Cc1cc(C)c(NC(=O)c2cc(=O)c3ccccc3o2)c(C)c1,?,-2,-6,?
CCOC(=O)CN1C(=O)COc2ccc(C(C)(C)C)cc21,0.47µM*,-2,15,48%
O=C(CSc1ccc(-c2cccc([N+](=O)[O-])c2)nn1)NCc1ccccc1,0%,-2,-5,8%
N#C/C(=C\c1ccc([N+](=O)[O-])cc1)c1ccccn1,1%,29*,49*,-17%
COc1ccc(CNC(=O)Cn2nnc3ccccc3c2=O)cc1,86%,22*,60*,90%
[O-]/C(=C(\C(=S)Nc1cccc2ccccc12)[n+]1ccccc1)c1cccs1,?,19*,32,-15%
CCOC(=O)C1(CCc2ccccc2)CCN(C(=O)C2CCCO2)CC1 (stereo unspecified),?,13,3,-5%
COC(=O)c1ccccc1NC(=O)CN1CCC(n2nnc3cc(F)ccc32)CC1,/,-2,-3,?
CC(C)(C)Nc1nc2cc([N+](=O)[O-])ccc2o1,32%,17*,48*,33%
Cc1ccc(C)c(N2CCN(c3ncnc4c3cnn4-c3ccccc3)CC2)c1,-18%,0,13,/
CC1CC(=O)C2=C(C1)Nc1ccccc1SC2c1ccc(F)cc1 (stereo unspecified),4.1µM*,-5,-6,12µM*
COc1ccc2nc(NC(=S)N(C)C)sc2c1,/,47*,68*,0%
CC(=O)Nc1ccc2c(c1)ncn2-c1ccc(C)cc1,2%,42*,99*,?
C[C@H]1[C@H](NC(=O)C(=NOC(C)(C)C(=O)O)c2csc(N)n2)C(=O)N1S(=O)(=O)O,-4%,/,/,0%
Cc1cc(=O)[nH]c(N/N=C/c2c[nH]c3ccccc23)n1,5%,29*,27,?
CCN(CC)S(=O)(=O)c1ccc(C(=O)NC(C)(C)C)cc1,-2%,9,-12,-4%
Cc1cc(C)n(/N=C/c2ccc(C(C)C)cc2)c(=O)c1C#N,?,20,12,1.9µM*
O=C1N(c2ccccc2C(F)(F)F)OC1(Cc1ccccc1)c1ccccc1 (stereo unspecified),?,/,/,1µM*
CCc1cc(=O)oc2c(C)c(OCC(=O)N3CCC(C(=O)O)CC3)ccc12,3%,-4,-10,23%
SMILES,Pf growth 96h,CHX counter,Shiga inhibitor,Pf growth 48h
CCCCN(C(=O)c1ccc(C)o1)c1c(N)n(CC(C)C)c(=O)[nH]c1=O,18%,/,/,-1%
CCOc1cc(/C=N/NC(=O)c2ccccc2OCc2ccc(F)cc2)ccc1O,?,/,/,8.3µM*
O=C(COc1ccc(Br)cc1CO)Nc1ccc(F)cc1,-11%,9.1*,35,-9%
COc1ccc(-c2ccc(OC)c(C3C4C=CCCC4(C)C(=O)N3Cc3ccccc3)c2)cc1 (stereo unspecified),/,6,-3,/
Cc1sc(NC(=O)c2sc3nc4c(C)cccc4cc3c2N)c(C#N)c1C,?,19*,37*,?
Cn1c(N)c(C(=O)COC(=O)CNS(=O)(=O)c2cccc(Cl)c2)c(=O)n(C)c1=O,2%,-3,-3,50%
Cc1noc(/C=C/N(C)C)c1S(=O)(=O)N1CCCC(C(=O)NCc2ccc(Cl)cc2)C1 (stereo unspecified),?,0,13,?
O=[N+]([O-])c1cccc2c3c([nH]c12)CCCC3,37%,1,-5,18%
O=C(CN1CCC(C(=O)c2ccc(F)cc2)CC1)Nc1ccccc1Cl,18%,13,-3,11%
COc1ccc(C(O)(C2CCCCC2)C(CN2CCOCC2)c2ccccc2)cc1 (stereo unspecified),-3%,-2,-10,?
C=CCCN(Cc1ccccc1)S(=O)(=O)c1cc(Br)ccc1Br,0%,/,/,13µM*
Cc1ccc(CN(C)C(=O)c2cccc(S(=O)(=O)N3CCc4ccccc4C3)c2)o1,0%,/,/,9%
